# Source: PubChem BioAssay
# ugtP null kill: growth inhibition of S. aureus ugtP deletion strain; S. aureus RN4220 ugtP deletion, OD600 growth, 16 h; growth inhibition, % (test concentration not listed); 330,000 compounds, 0.54% hits; in the data active means growth inhibition above about 68%;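 further: plate controls were untreated wells for no effect and antibiotic for full effect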
# PrPC surface inh: reduces human prion protein on the cell surface; P04156; cell surface PrPC, TR-FRET read-out; inhibition, % at 13.8 µM; 370,000 compounds, 0.43% hits; AID 720596; in the data active means inhibition above about 24%; further: 0% = median of the test wells and 100% = reference compound wells
# PrP 5UTR inh: inhibition of PrP 5' UTR reporter expression. cell-based PrP 5' UTR mRNA reporter, plate reader. inhibition, % (no concentration beside the values). 340,000 compounds, 0.35% hits; in the data active means inhibition above about 52%; further: 0 = median of the neutral control wells
# CCHF vOTU inh: blocks the CCHF virus ovarian tumor domain protease. CCHFV vOTU protease, Pep-AMC fluorescence. 370,000 compounds, 0.55% hits. inhibition, % at 11.5 µM. AID 651958; in the data active means inhibition above about 30%; further: 0% = vehicle wells with enzyme and 100% = no enzyme wells
# PfHsp40 yeast: restores yeast growth despite PfHsp40 toxicity; 340,000 compounds, 0.68% hits; growth rescue, % at 12.5 µM; S. cerevisiae expressing PfHsp40, growth rescue, ATP luminescence; in the data active means growth rescue above about 28%, passing the limit was not always enough;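 further: yeast W303a lacking pdr1 and pdr3 grown in galactose medium; growth measured after three days at 30 °C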
# Sa RN4220 lethal: S. aureus RN4220 growth inhibition; OD600, 16 h; inhibition, % (test concentration not listed); 330,000 compounds, 0.33% hits; in the data active means inhibition above about 85%;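 further: plate controls were untreated cells for no effect and reference antibiotic for full effect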
# PrP UTR cherry: prion 5' UTR mRNA inhibition, cherry-pick retest; AID 504592; shares compounds with PrP 5UTR inh; inhibition, % at 2.5 µM; cell-based prion protein 5' UTR reporter, plate reader; 1,100 compounds, 48% hits; in the data active means inhibition above about 54%
# The depositor's hits bear a star; ? = inconclusive; · = not tested or not shown. Shown are actives, neighbours in structure and some others; about 2.1% of the full set was active somewhere.
SMILES,ugtP null kill,PrPC surface inh,PrP 5UTR inh,CCHF vOTU inh,PfHsp40 yeast,Sa RN4220 lethal,PrP UTR cherry
O=C(O)c1ccc(N/N=C/c2ccc3nccnc3c2)cc1,·,-32.7,83.8*,8.3,-1.8,·,85.2*
N#CC(=Cc1c(N(Cc2ccccc2)Cc2ccccc2)nc2ccccn2c1=O)C(N)=O,1.2,·,·,·,·,9.5,·
O=[N+]([O-])c1cccc(C=Nn2c(-c3cccnc3)n[nH]c2=S)c1,1.7,·,·,·,·,1.3,·
c1c2c(cc3sc(N4CCOCC4)nc13)OCCO2,-2.5,2.8,56.1*,0.1,-3.0,6.1,?
CCOC(=O)c1cc(CC)sc1NC(=O)C1CC1,-4.3,-5.3,-10.4,-4.6,1.0,14.1,·
Cc1ccc(NC2=C/C(=N\S(=O)(=O)c3cccs3)c3ccccc3C2=O)c(C)c1,-5.0,·,-41.2,·,-2.1,10.8,·
CCOc1ccccc1OCCCC(=O)N1CCN(S(=O)(=O)c2ccc(Cl)cc2)CC1,1.7,-6.1,87.2*,-3.9,9.9,9.6,-10.4
CC(=O)OC(C)(C)/C=C/C(=O)C(C)(O)C1C(O)CC2(C)C3CC=C4C(CC(O)C(=O)C4(C)C)C3(C)C(=O)CC12C (stereo not drawn),·,33.6*,80.5*,2.6,-0.7,·,90.4*
Cc1ccc(C(=O)Nc2nc3ccccc3[nH]2)cc1,0.8,-3.1,61.1*,7.4,-3.5,6.1,64.9*
OCC1OC(Oc2c[nH]c3ccccc23)C(O)C(O)C1O (stereo not drawn),-1.6,-5.6,67.9*,2.2,0.6,7.2,-21.7
COc1cc(SC)ccc1C(=O)Nc1nc2ccccc2[nH]1,·,5.1,96.1*,-58.4,-0.1,·,97.7*
C/C(=C\c1ccc(N)cc1)c1nc2ccccc2[nH]1,3.4,4.9,-74.0,5.8,-0.9,5.4,·
COC(=O)c1nn(-c2ccc3c(c2)CCN3C(C)=O)cc1O,5.0,2.4,81.7*,-81.8,0.8,7.4,80.6*
Cc1c2c(=O)n(-c3nc4ccccc4s3)nc-2cc(O)n1Cc1ccccc1,-3.8,·,64.8*,·,0.4,14.7,34.8
CCCCCCSc1ccc(C2N[C@@](Cc3ccccc3)(C(=O)OC)C3C(=O)N(C)C(=O)C23)cc1OC (stereo partly drawn),-22.5,·,·,·,·,-1.4,·
CCOC(=O)[C@]12Cc3cc(N(C)C)ccc3C1N(Cc1ccccc1)C(=O)c1ccccc12 (stereo partly drawn),8.4,·,·,·,·,2.2,·
Cc1ccc2nc(SC(C)C(=O)N3CCCCC3)[nH]c2c1 (stereo not drawn),3.3,8.7,66.0*,-2.3,-0.8,1.4,4.6
COc1cc(C(C)=NNC(=O)CN2CCN(S(=O)(=O)c3ccc(C)cc3)CC2)ccc1O,8.5,·,·,·,·,2.3,·
Cc1ccc(C(=O)c2cc([N+](=O)[O-])ccc2N2CCOCC2)c(C)c1,4.4,-5.8,74.6*,8.6,0.4,-2.2,86.1*
Nc1nonc1-n1nnc(C(=O)NN=Cc2c(Cl)cccc2Cl)c1CSC1=NCCS1,-3.9,·,·,·,·,-9.0,·
Cc1cccc(OCc2n[nH]c(=S)o2)c1C,-9.2,-1.0,-65.7,-4.1,-0.7,8.1,·
C[C@H]1c2cccc(O)c2C(O)=C2C(=O)[C@]3(O)C(O)=C(C(N)=O)C(=O)[C@@H](N(C)C)[C@@H]3[C@@H](O)[C@@H]21,·,·,-10.0,·,-0.4,·,·
COc1ccccc1NS(=O)(=O)c1ccc(C(=O)N2CCCC(C(F)(F)F)C2)cc1 (stereo not drawn),-0.6,1.1,-20.1,4.5,-0.4,8.4,·
O=C(CSc1cn(CCNC(=O)c2ccc3ccccc3c2)c2ccccc12)NCc1ccco1,-7.0,3.1,58.1*,10.1,-0.7,-17.1,6.2
Clc1ccccc1/C=C/c1nc(-c2ccccn2)no1,·,4.3,55.4*,-2.3,-0.9,·,60.5*
Fc1ccc(-c2nnc(NC3=NCCCCC3)o2)cc1,5.4,4.8,77.9*,3.2,0.0,-0.4,64.1*
CCOc1ccc(NC(=S)NC(=O)/C=C/c2ccc(Br)cc2)c([N+](=O)[O-])c1,2.1,1.1,-9.7,-2.9,-0.1,6.2,·
CCn1c(C)c(/C=N/Nc2nc3ccccc3s2)c2ccccc21,·,-0.5,-25.7,7.9,-1.6,·,·
CC[C@@]1(O)C(=O)OCc2c1cc1n(c2=O)Cc2cc3c(NC(=O)CN)cccc3nc2-1,5.2,-3.0,85.0*,-104.7,-1.5,4.6,70.5*
